# According to the supplement of paper PMC8728848:
# The sample as a whole holds a higher share of the strongest signals than the screen did.
# B1: PX9961X-pdi-531-24-531 (Parabacteroides distasonis) (protein)
# chain: DLTEEIHSSVIAENYYNNAGEVMAAMMRPWGHFCGTMQVAQSPWSCNELSSDCAAWPQKGRHGYDNGDWIRLHRHQWIPTDGQVVDAWKKLFEGIGYANNFLTDTENIDFEALQVPMSKAQAQAEMRVYRAYCYWYVMDMFGTAPICEKIGEINPSSKSRAELFAWIEKELNESIPSLSESKTETYGRVSKWGAYALLARLYLNAEIYTGQARWDDCIAACDELAKGGFALDKKWNDTFRADNDKRSTEIIWSIVYDEVYAKGMGWYQRWLHYAHQTGWDLQSGPWNGLVTQPTFYDSFADNDLRKIEGFLIGKQYPRKVDENGNYYYDTTAEPLKGSEEYNGQDLVFVNYIKSMTEGEENSGARSIKYEIQPGTTGDMNNDWVMFRYSEVIYNKAEALMRKNGGKATQEVVDMINSVRQRSFKAEDWEKAKYTTATLTMDEFLAEKGREFAFEGIRRTDLVRFNKFVTTSWWDKTASNEPKRNIFPIPQRQLDANANLSPNEANSLF
# What was measured:
# Assay in all cases: glycan array binding signal (z-score within array); higher = stronger binding
# Settings in all cases: glycan notation: IUPAC condensed, linker removed
# [1] = target: Fuc(a1-2)Gal(b1-3)[Fuc(a1-4)]GlcNAc(b1-2)Man(a1-3)[Fuc(a1-2)Gal(b1-3)[Fuc(a1-4)]GlcNAc(b1-2)Man(a1-3)]Man(b1-4)GlcNAc(b1-4)GlcNAc
# Summary of the method: (§1)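 Columns mapping to the same glycan were averaged after glycan names were converted to IUPAC-condensed notation. The data come from 3228 arrays in the Consortium for Functional Glycomics database, limited to those with an available protein sequence. Binding is reported as a within-array Z-score averaged across arrays of one protein sequence and across linkers.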
# [2] = target: Fuc(a1-2)Gal(b1-4)GlcNAc(b1-2)Man(a1-3)[Fuc(a1-2)Gal(b1-4)GlcNAc(b1-2)Man(a1-6)]Man(b1-4)GlcNAc(b1-4)GlcNAc
# Summary of the method: as §1
# [3] = target: Fuc(a1-2)Gal(b1-4)GlcNAc(b1-2)Man(a1-3)[Fuc(a1-2)Gal(b1-4)GlcNAc(b1-2)Man(a1-6)]Man(b1-4)GlcNAc(b1-4)[Fuc(a1-6)]GlcNAc
# Summary of the method: as §1
# [4] = target: Fuc(a1-2)Gal(b1-4)GlcNAc(b1-3)[Fuc(a1-2)Gal(b1-4)GlcNAc(b1-6)]GalNAc
# Summary of the method: as §1
# [5] = target: Fuc(a1-2)Gal(b1-4)[Fuc(a1-3)]GlcNAc(b1-3)GalNAc
# Summary of the method: as §1
# [6] = target: Fuc(a1-2)Gal6S(b1-3)GlcNAc
# Summary of the method: as §1
# [7] = target: Fuc(a1-2)[Gal(a1-3)]Gal(b1-3)GalNAc(b1-3)Gal(a1-4)Gal(b1-4)Glc
# Summary of the method: as §1
# [8] = target: Fuc(a1-2)[Gal(a1-3)]Gal(b1-4)GlcNAc(b1-2)Man
# Summary of the method: as §1
# [9] = target: Fuc(a1-2)[GalNAc(a1-3)]Gal(b1-4)GlcNAc(b1-2)Man(a1-3)[Fuc(a1-2)[GalNAc(a1-3)]Gal(b1-4)GlcNAc(b1-2)Man(a1-6)]Man(b1-4)GlcNAc(b1-4)GlcNAc
# Summary of the method: as §1
# [10] = target: Fuc(a1-3)[Gal3S(b1-4)]Glc
# Summary of the method: as §1
# [11] = target: Fuc(a1-3)[Gal3S(b1-4)]GlcNAc6S
# Summary of the method: as §1
# [12] = target: Gal(a1-3)Gal(b1-3)GlcNAc(b1-2)Man(a1-3)[Gal(a1-3)Gal(b1-3)GlcNAc(b1-2)Man(a1-6)]Man(b1-4)GlcNAc(b1-4)GlcNAc
# Summary of the method: as §1
# [13] = target: Gal(a1-3)Gal(b1-4)GlcNAc(b1-2)Man(a1-3)[Gal(a1-3)Gal(b1-4)GlcNAc(b1-2)Man(a1-6)]Man(b1-4)GlcNAc(b1-4)GlcNAc
# Summary of the method: as §1
# [14] = target: Gal(a1-3)[Gal(a1-4)]Gal(b1-4)GlcNAc
# Summary of the method: as §1
# [15] = target: Gal(b1-3)GalNAc(a1-3)[Fuc(a1-2)]Gal(b1-4)Glc
# Summary of the method: as §1
# [16] = target: Gal(b1-3)GlcNAc(b1-2)Man(a1-3)[Gal(b1-3)GlcNAc(b1-2)Man(a1-6)]Man(b1-4)GlcNAc(b1-4)GlcNAc
# Summary of the method: as §1
# [17] = target: Gal(b1-3)GlcNAc(b1-3)Gal(b1-4)GlcNAc(b1-2)[Gal(b1-3)GlcNAc(b1-3)Gal(b1-4)GlcNAc(b1-6)]Man(a1-6)[Gal(b1-3)GlcNAc(b1-3)Gal(b1-4)GlcNAc(b1-2)Man(a1-3)]Man(b1-4)GlcNAc(b1-4)[Fuc(a1-6)]GlcNAc
# Summary of the method: as §1
# [18] = target: Gal(b1-3)GlcNAc(b1-3)Gal(b1-4)GlcNAc(b1-3)Gal(b1-4)GlcNAc(b1-2)[Gal(b1-3)GlcNAc(b1-3)Gal(b1-4)GlcNAc(b1-3)Gal(b1-4)GlcNAc(b1-6)]Man(a1-6)[Gal(b1-3)GlcNAc(b1-3)Gal(b1-4)GlcNAc(b1-3)Gal(b1-4)GlcNAc(b1-2)Man(a1-3)]Man(b1-4)GlcNAc(b1-4)[Fuc(a1-6)]GlcNAc
# Summary of the method: as §1
# [19] = target: Gal(b1-3)GlcNAc(b1-6)GalNAc
# Summary of the method: as §1
# [20] = target: Gal(b1-3)[Fuc(a1-4)]GlcNAc(b1-3)Gal(b1-4)[Fuc(a1-3)]GlcNAc
# Summary of the method: as §1
# [21] = target: Gal(b1-4)GlcNAc(b1-3)Gal(b1-4)GlcNAc(b1-2)[Gal(b1-4)GlcNAc(b1-3)Gal(b1-4)GlcNAc(b1-6)]Man(a1-6)[Gal(b1-4)GlcNAc(b1-3)Gal(b1-4)GlcNAc(b1-2)Man(a1-3)]Man(b1-4)GlcNAc(b1-4)GlcNAc
# Summary of the method: as §1
# [22] = target: Gal(b1-4)GlcNAc(b1-3)Gal(b1-4)GlcNAc(b1-3)Gal(b1-4)GlcNAc(b1-3)Gal(b1-4)GlcNAc(b1-2)[Gal(b1-4)GlcNAc(b1-3)Gal(b1-4)GlcNAc(b1-3)Gal(b1-4)GlcNAc(b1-3)Gal(b1-4)GlcNAc(b1-6)]Man(a1-6)[Gal(b1-4)GlcNAc(b1-3)Gal(b1-4)GlcNAc(b1-3)Gal(b1-4)GlcNAc(b1-3)Gal(b1-4)GlcNAc(b1-2)Man(a1-3)]Man(b1-4)GlcNAc(b1-4)[Fuc(a1-6)]GlcNAc
# Summary of the method: as §1
# [23] = target: Gal(b1-4)GlcNAc(b1-3)Gal(b1-4)GlcNAc(b1-3)Gal(b1-4)GlcNAc(b1-3)Gal(b1-4)GlcNAc(b1-3)Gal(b1-4)GlcNAc(b1-2)[Gal(b1-4)GlcNAc(b1-3)Gal(b1-4)GlcNAc(b1-3)Gal(b1-4)GlcNAc(b1-3)Gal(b1-4)GlcNAc(b1-3)Gal(b1-4)GlcNAc(b1-6)]Man(a1-6)[Gal(b1-4)GlcNAc(b1-3)Gal(b1-4)GlcNAc(b1-3)Gal(b1-4)GlcNAc(b1-3)Gal(b1-4)GlcNAc(b1-3)Gal(b1-4)GlcNAc(b1-2)Man(a1-3)]Man(b1-4)GlcNAc(b1-4)[Fuc(a1-6)]GlcNAc
# Summary of the method: as §1
# [24] = target: Gal(b1-4)GlcNAc(b1-3)Gal(b1-4)GlcNAc(b1-3)GalNAc
# Summary of the method: as §1
# [25] = target: Gal(b1-4)GlcNAc(b1-6)[Gal(b1-3)]GalNAc
# Summary of the method: as §1
# GalNAc(a1-3)Gal = target: GalNAc(a1-3)Gal
# Summary of the method: as §1
# [26] = target: GalNAc(b1-3)Gal(a1-4)Gal(b1-4)GlcNAc
# Summary of the method: as §1
# [27] = target: GalNAc(b1-3)Gal(a1-6)Gal(b1-4)Glc
# Summary of the method: as §1
# GalNAc(b1-4)Gal(b1-4)Glc = target: GalNAc(b1-4)Gal(b1-4)Glc
# Summary of the method: as §1
# [28] = target: GlcNAc(a1-4)Gal(b1-4)GlcNAc(b1-3)Gal(b1-4)GlcNAc
# Summary of the method: as §1
# [29] = target: GlcNAc(b1-3)Gal(b1-4)GlcNAc(b1-3)Gal(b1-4)GlcNAc(b1-3)Gal(b1-4)GlcNAc(b1-2)[GlcNAc(b1-3)Gal(b1-4)GlcNAc(b1-3)Gal(b1-4)GlcNAc(b1-3)Gal(b1-4)GlcNAc(b1-6)]Man(a1-6)[GlcNAc(b1-3)Gal(b1-4)GlcNAc(b1-3)Gal(b1-4)GlcNAc(b1-3)Gal(b1-4)GlcNAc(b1-2)Man(a1-3)]Man(b1-4)GlcNAc(b1-4)[Fuc(a1-6)]GlcNAc
# Summary of the method: as §1
# [30] = target: GlcNAc(b1-3)Gal(b1-4)GlcNAc(b1-6)[GlcNAc(b1-3)]Gal(b1-4)GlcNAc
# Summary of the method: as §1
# Kdn(a2-3)Gal(b1-4)GlcNAc = target: Kdn(a2-3)Gal(b1-4)GlcNAc
# Summary of the method: as §1
# [31] = target: Neu5Ac(a2-3)Gal(b1-3)GlcNAc(b1-3)GalNAc
# Summary of the method: as §1
# [32] = target: Neu5Ac(a2-3)Gal(b1-3)[Neu5Ac(a2-6)]GlcNAc(b1-3)[Fuc(a1-3)[Gal(b1-4)]GlcNAc(b1-6)]Gal(b1-4)Glc
# Summary of the method: as §1
# [33] = target: Neu5Ac(a2-3)Gal(b1-4)GlcNAc(b1-2)[Neu5Ac(a2-3)Gal(b1-4)GlcNAc(b1-6)]Man(a1-6)[Neu5Ac(a2-3)Gal(b1-4)GlcNAc(b1-2)Man(a1-3)]Man(b1-4)GlcNAc(b1-4)GlcNAc
# Summary of the method: as §1
# [34] = target: Neu5Ac(a2-3)Gal(b1-4)GlcNAc(b1-3)Gal(b1-4)GlcNAc(b1-3)[Neu5Ac(a2-3)Gal(b1-4)GlcNAc(b1-3)Gal(b1-4)GlcNAc(b1-6)]GalNAc
# Summary of the method: as §1
# [35] = target: Neu5Ac(a2-3)[GalNAc(b1-4)]Gal(b1-4)Glc
# Summary of the method: as §1
# [36] = target: Neu5Ac(a2-6)Gal(b1-4)GlcNAc(b1-2)Man(a1-3)[Man(a1-6)]Man(b1-4)GlcNAc(b1-4)GlcNAc
# Summary of the method: as §1
# Neu5Ac(a2-6)GalNAc = target: Neu5Ac(a2-6)GalNAc
# Summary of the method: as §1
# [37] = target: Neu5Ac(a2-8)Neu5Ac(a2-3)Gal(b1-3)GalNAc(b1-4)[Neu5Ac(a2-3)]Gal(b1-4)Glc
# Summary of the method: as §1
# [38] = target: Neu5Ac(a2-8)Neu5Ac(a2-3)Gal(b1-4)GlcNAc
# Summary of the method: as §1
# [39] = target: Neu5Ac(a2-8)Neu5Gc(a2-3)Gal(b1-4)GlcNAc
# Summary of the method: as §1
binder,measurement,setting,value
B1,glycan array binding signal (z-score),[1],0.026
same,glycan array binding signal (z-score),[2],1.28
same,glycan array binding signal (z-score),[3],-0.118
same,glycan array binding signal (z-score),[4],-0.351
same,glycan array binding signal (z-score),[5],0.289
same,glycan array binding signal (z-score),[6],-0.189
same,glycan array binding signal (z-score),[7],-0.567
same,glycan array binding signal (z-score),[8],-0.156
same,glycan array binding signal (z-score),[9],0.31
same,glycan array binding signal (z-score),[10],0.374
same,glycan array binding signal (z-score),[11],-0.332
same,glycan array binding signal (z-score),[12],3.82
same,glycan array binding signal (z-score),[13],0.935
same,glycan array binding signal (z-score),[14],7.26
same,glycan array binding signal (z-score),[15],0.221
same,glycan array binding signal (z-score),[16],4.29
same,glycan array binding signal (z-score),[17],3.82
same,glycan array binding signal (z-score),[18],7.05
same,glycan array binding signal (z-score),[19],1.52
same,glycan array binding signal (z-score),[20],-0.466
same,glycan array binding signal (z-score),[21],2.17
same,glycan array binding signal (z-score),[22],3.6
same,glycan array binding signal (z-score),[23],3.41
same,glycan array binding signal (z-score),[24],0.788
same,glycan array binding signal (z-score),[25],-0.374
same,glycan array binding signal (z-score),GalNAc(a1-3)Gal,0.96
same,glycan array binding signal (z-score),[26],-0.236
same,glycan array binding signal (z-score),[27],2.61
same,glycan array binding signal (z-score),GalNAc(b1-4)Gal(b1-4)Glc,-0.106
same,glycan array binding signal (z-score),[28],-0.352
same,glycan array binding signal (z-score),[29],0.524
same,glycan array binding signal (z-score),[30],-0.581
same,glycan array binding signal (z-score),Kdn(a2-3)Gal(b1-4)GlcNAc,-0.114
same,glycan array binding signal (z-score),[31],-0.825
same,glycan array binding signal (z-score),[32],0.188
same,glycan array binding signal (z-score),[33],0.2
same,glycan array binding signal (z-score),[34],-0.773
same,glycan array binding signal (z-score),[35],-0.049
same,glycan array binding signal (z-score),[36],-0.755
same,glycan array binding signal (z-score),Neu5Ac(a2-6)GalNAc,-0.425
same,glycan array binding signal (z-score),[37],0.572
same,glycan array binding signal (z-score),[38],-0.116
same,glycan array binding signal (z-score),[39],14.4
